Results on 39 compounds are retold here after PubChem BioAssay (NCI).

This is part of a sample that, as a whole, favours compounds with a hit. Of some 79,000 tested, about 15% had one in any assay. Values without a mark were called inactive. Active and inactive are the calls of the source. Cut-off read from the data, not from the text of the source: active = growth inhibition above about 70%; inactive = the rest.

A short description of this test: NCI Yeast Anticancer Drug Screen. Data for the mlh1 rad18 strain (AID 175). As to conditions: S. cerevisiae mlh1 rad18 strain growth inhibition; at 50.0 µM; hits give high values. A digest of the protocol: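 In this whole-cell yeast screen, a strain with altered DNA damage repair is challenged with compound, and its growth is measured against matched vehicle-treated controls.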
With `O=C(OC1C2CCC2C2CC21)c1ccc([N+](=O)[O-])cc1[N+](=O)[O-]` (centres undefined), the growth inhibition is 62.9%.
Then `N#CCc1nc2c(s1)C(=O)c1ccccc1C2=O`, with 68.7%; and `CC1=C(C(=S)Nc2ccc(Cl)c(C(=O)OC(C)C)c2)SCCO1`, with 63.8%.
Then `O=C1C(Cl)=C(c2ccc([N+](=O)[O-])cc2)C(=O)c2c(O)cccc21`, with 88.3% (active).
With `CCOc1ccc2nc(C)cc(C)c2c1`, the growth inhibition is 38.6%.
`CN(C)CC(O)c1cc(-c2ccc(Cl)cc2)nc2c(Cl)cc(Cl)cc12` (centres undefined): the growth inhibition was 99.4% (active).
Then `CCCC(=S)N1CCOCC1`, with 26.6%; and `C/C(=C/CC1CCC2C3=CCC4CC(O)CCC4(C)C3CCC12C)C(C)C(C)C` (centres undefined), with 97.3% (active); and `NCC(O)CSc1ccc(Cl)c(Cl)c1` (centres undefined), with 11.4%.
Then `CCCCCCCCC(=O)NCCCNCCCNC(=O)CCCCCCCC`, with 89.3% (active); and `O=C1c2ccc(O)cc2C(=O)c2c1ccc(O)c2O`, with 77.4% (active); and `Clc1nc(Cl)c(Cl)c(-c2ccccc2)n1`, with 87.3% (active).
Then `Cc1ccc(-c2c(C#N)c(-c3ccc(Cl)cc3)c(C#N)c(=O)n2NS(=O)(=O)c2ccccc2)cc1`, with 74.3% (active); and `CC(CCC(=O)O)(c1cc(Br)c(O)c(Br)c1)c1cc(Br)c(O)c(Br)c1`, with 90.4% (active).
For the compound `N#CC(C(=O)CCCC(=O)Nc1ccc(Cl)cc1)c1ccccc1Cl` (centres undefined), the growth inhibition is 96.7% (active).
As to `Cc1ccc(S(=O)(=O)S/C(=N\c2ccccn2)Nc2ccccn2)cc1`, the growth inhibition was 52.1%.
In the case of `NC(=O)C1CCCN1C(=O)C1CCCN(Cc2cc(CN3CCCC(C(=O)N4CCCC4C(N)=O)C3)cc(CN3CCCC(C(=O)N4CCCC4C(N)=O)C3)c2)C1` (centres undefined), the growth inhibition is 28.6%.
`O=C(/C=C\c1cccc2ccccc12)c1ccccn1`: the growth inhibition was 99% (active).
Then `COC(=O)c1cccc2c1C(=O)c1ccccc1-2`, with 1.55%; and `Cn1c(=S)c2[nH]c(SCCN3CCCCC3)nc2n(C)c1=O`, with 98.5% (active); and `CN(C)CCCSc1c2ccccc2nc2cccc([N+](=O)[O-])c12`, with 20.6%.
Then `CCCCCCCCN(CCCCCCCC)CC(O)c1cc(-c2ccc(Cl)cc2)nc2c(Cl)cccc12` (centres undefined), with 33.5%; and `CCCCCCCCCCCCS`, with -30.9%.
Then `COC(=O)c1nc(=S)[nH]c(C(=O)OC)c1C(=O)c1ccc([N+](=O)[O-])cc1`, with 91% (active); and `Cc1[nH]c2ccccc2c1C1=CC2(C)Nc3ccccc3C2C(C)(C)C1` (centres undefined), with 94.7% (active); and `CCCCCCCCN(CCCCCCCC)CC(O)c1cc(-c2ccc(OC)cc2)nc2cc(Cl)ccc12` (centres undefined), with 89% (active).
Consider `O=C(CC(C[N+](=O)[O-])c1ccc2c(c1)OCO2)c1ccccc1` (centres undefined), for which the growth inhibition is 45.1%.
As for `CN(C)CCN(C)CCC(=O)/C=C/c1ccccc1`, the growth inhibition was 99.5% (active).
Then `NC(N)=NC(N)=Nc1ccc(-c2ccccc2)cc1`, with 32.4%; and `O=[N+]([O-])c1ccccc1NCCO`, with -24.9%; and `Cn1c2c(c3ccccc31)CCN(CCN1CCN(c3cccc(Cl)c3)CC1)C2=O`, with 80.6% (active).
Consider `CC(=O)Oc1c2c(c(C)c3ccccc13)C(=O)c1cccnc1C2=O`, for which the growth inhibition was 98.6% (active).
For the compound `O=C(/C(=C/c1ccc2c(c1)OCO2)c1ccccc1)c1ccc(OCCN2CCCC2)cc1`, the growth inhibition is 7.35%.
Then `O=C1C(=O)c2cc(Cl)ccc2-c2ccc(Cl)cc21`, with 93.5% (active).
Then `C/C(=N/NC(=O)Nc1ccc(N=Nc2ccccc2)cc1)c1cccnc1`, with 14.3%; and `CC(Cl)C(=O)Nc1cc2ccccc2oc1=O` (centres undefined), with -11.2%.
Then `CC(C)c1ccc2c(c1)CCC1C(C)(CN)CCCC21C` (centres undefined), with 99.1% (active); and `CN(NC1OC(=O)c2ccccc21)c1ccc(C(F)(F)F)cc1[N+](=O)[O-]` (centres undefined), with 54.5%; and `CCCC(CC)c1c(O)c(O)c(C(CC)CCC)c(C(CC)CCC)c1C(CC)CCC` (centres undefined), with 96% (active).
